Screening results from PubChem.
Hits are enriched below; roughly 4% of the tested compounds scored in any of these assays.
FBA Mtb inh = inhibits M. tuberculosis FBA enzyme; P9WQA3; purified M. tuberculosis FBA, fluorescence read-out; inhibition, % at 1 µM; 360,000 compounds, 2.3% hits; AID 588726; in the data active = inhibition above about 27%;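 also: 0% = vehicle and 100% = reference inhibitor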
Target sequence (P9WQA3 whole entry, looked up): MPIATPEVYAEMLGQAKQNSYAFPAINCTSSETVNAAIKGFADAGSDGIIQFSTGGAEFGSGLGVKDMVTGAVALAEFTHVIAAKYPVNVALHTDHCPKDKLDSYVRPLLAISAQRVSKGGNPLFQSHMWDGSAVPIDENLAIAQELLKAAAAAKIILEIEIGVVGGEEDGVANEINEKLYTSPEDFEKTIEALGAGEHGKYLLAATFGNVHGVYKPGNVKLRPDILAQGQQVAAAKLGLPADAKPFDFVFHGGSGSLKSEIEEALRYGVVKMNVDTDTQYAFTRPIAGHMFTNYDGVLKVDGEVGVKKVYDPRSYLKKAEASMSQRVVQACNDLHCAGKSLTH
RecA intein inh = Mtb RecA intein splicing inhibition. P9WHJ3. cell-free RecA intein splicing, fluorescence. inhibition, % (test concentration not listed). 290,000 compounds, 0.75% hits; in the data active = inhibition above about 30%;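 also: 0% = vehicle wells and 100% = reference inhibitor control wells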
Mtb bLac sens = beta-lactam sensitization of Mtb H37Rv. 330,000 compounds, 0.27% hits. inhibition, % at 25 µM. M. tuberculosis H37Rv growth with meropenem, percent inhibition; call rule not given here;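 also: growth measured after seven days incubation then overnight dye step; 0% = bacteria only wells and 100% = bacteria with antibiotic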
GDH-TPI counter = counter-screen for M. tuberculosis FBA inhibitors: GDH-TPI coupled enzymes | GDH-TPI coupled enzyme counterscreen, NADH absorbance | inhibition, % at 4.8 µM | 360,000 compounds, 1.2% hits | AID 588335; in the data active = inhibition above about 30%;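 also: 0% = DMSO wells and 100% = wells lacking the enzyme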
Mtb UGM inh = blocks M. tuberculosis UGM enzyme | P9WIQ1 | purified UGM, fluorescence polarization probe displacement | inhibition, % at 10 µM | 320,000 compounds, 0.06% hits; in the data active = inhibition above about 10%, passing the limit was not always enough
Rv3671c protease = inhibitors of M. tuberculosis serine protease Rv3671c. 320,000 compounds, 0.048% hits. inhibition, % at 5.96 µM. AID 2606; in the data active = inhibition above about 38%;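 also: extracellular domain of Rv3671c used as enzyme; 0% = enzyme with DMSO and 100% = no enzyme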
* = called active by the depositor; · = not tested or not shown; + = active, no number.

SMILES	FBA Mtb inh	RecA intein inh	Mtb bLac sens	GDH-TPI counter	Mtb UGM inh	Rv3671c protease
C[C@@H](C(O)c1ccccc1)N(C)C(=O)CCc1ccccc1 (stereo partly drawn)	-1	1	-15	6	-1	2
COc1ccc(/C=N/NC(=O)c2cccc([N+](=O)[O-])c2)cc1O	-2	-2	0	32*	1	-7
CCOC(=O)CCCSc1nnc(CCCCCN2C(=O)c3cccc4cccc(c34)C2=O)o1	5	1	91	10	2	-8
Cc1ccc(NC(=S)N/N=C/c2ccc(OCCC(C)C)cc2)c(C)c1	3	-1	15	36*	3	-3
CN(C(=O)c1cnccn1)c1nnc(-c2cnccn2)s1	-9	2	-3	31*	3	-4
CCc1cccc(CC)c1-n1c(SCC(=O)N2CCCc3ccccc32)nc(O)cc1=O	2	·	1	10	0	-3
COc1cc(Br)cc2cc(C(=O)N3CCOCC3)c(=O)oc12	-2	1	-26	6	1	2
Cc1cc(O)c(C(C)C)cc1N=Cc1ccc([N+](=O)[O-])cc1	-2	·	·	10	·	·
CC1(C)Cc2c(c(N3CCCC3)nc3sc4c(N5CCN(CCO)CC5)ncnc4c23)CO1	10	·	14	33*	0	-10
COc1ccc(NC(=O)[C@@H]2O[C@H](CO)[C@H](O)[C@H](O)[C@H]2O)cc1F	-4	·	·	-3	·	·
CCC(C)(C)C1CCC2(CC1)NC(=O)N(CC(=O)N1CCN(S(=O)(=O)c3cc(C)ccc3C)CC1)C2=O (stereo not drawn)	0	1	51	-1	-1	-6
COc1cc2c3nnc(-c4ccc(F)cc4)c-3cn(Cc3ccc(C)cc3)c2cc1OC	3	-74	-5	7	15*	3
NC(=O)COc1c(-c2ccco2)oc2ccccc2c1=O	21	-1	-1	26	0	2
O=C(/C=C/c1ccccc1)Nc1scc(-c2ccccc2)c1C(=O)O	-1	3	·	21	·	·
c1ccc(C2Nc3ccccc3-c3nc4ccccc4n32)nc1 (stereo not drawn)	119*	-12	-3	5	0	4
COc1cc(C2(c3ccc(O)c(OC)c3)C(=O)N(C)c3ccc(Br)cc32)ccc1O	1	·	-3	5	2	1
O=S(=O)(Cc1ccccc1)c1cnc2ccccc2n1	1	30*	·	1	0	-12
Cc1ccc2c(c1)c1nnc(SCC(=O)Nc3ccc(N(C)C)cc3)nc1n2CC(=O)O	-2	39*	-1	16	-3	2
CCC(C)(C)n1nnnc1C(c1cc2ccc(OC)cc2[nH]c1=O)N1CCCCC1 (stereo not drawn)	2	2	5	20	2	-16
COc1ccccc1CNC(=O)COc1cc2c(c3oc(=O)cc(C)c13)CCC(C)(C)O2	189*	8	-6	6	0	-22
Cc1cc(OC(C)C(=O)NCC2CCC(C(=O)O)CC2)c2c(C)c(C)c(=O)oc2c1 (stereo not drawn)	9	-1	-2	10	-2	-2
O=C(Nc1ccc2c(c1)[nH]c(=O)c1ccccc12)C(F)(F)F	6	·	·	13	·	·
O=C(CCCCCCCCC(=O)N/N=C/c1ccco1)N/N=C/c1ccco1	0	0	0	9	-3	0
COCCCNC(=O)c1cn(CC(C)C)c(=O)c2c1c1ccccc1n2C	19	-2	-1	18	-1	-2
CN(C)c1ccc(C=C2C(=O)NC(=O)NC2=O)cc1	-3	·	·	31*	·	·
SMILES	FBA Mtb inh	RecA intein inh	Mtb bLac sens	GDH-TPI counter	Mtb UGM inh	Rv3671c protease
Cc1ccc(C)c(C(=O)CCC(=O)OCn2nnc3ccccc3c2=O)c1	3	·	50	6	-3	1
CC1=NN(c2ccccc2)C(=O)/C1=C\c1cn(C)c2ccccc12	-21	39*	7	2	1	11
Cc1ccc(-c2nc(Nc3cccc(O)c3)c3ccccc3n2)cc1	-1	4	6	6	1	-55
Cc1cccc(-c2ccc(C=Nc3c(C)n(C)n(-c4ccccc4)c3=O)o2)c1	3	-3	88	37*	0	-1
COc1ccc(N2CCN(c3cc(C)nc4ccc(OC)cc34)CC2)cc1	1	1	60	-1	0	12
Cc1nccc(-c2sc(-c3cccs3)nc2C)n1	+	-64	-9	26	-3	3
C=CCn1c(NC(=O)c2ccco2)nc2ccccc21	0	·	96	35*	3	3
